# CHX counter – counter-screen for Shiga toxin inhibitors: cycloheximide protein synthesis inhibition; cell reporter, cycloheximide protein synthesis inhibition counterscreen; max response, %; 300,000 compounds, 12% hits; AID 2314; in the data active means max response mostly above about 13%, no sharp cut-off; inactive means mostly below about 14%; further: read at 38.3 µM for the half of the compounds with a filed dose; 0% is about no effect
# Shiga toxin inh – blocks Shiga toxin action in Vero cells; Vero cells, Shiga toxin protein synthesis inhibition reporter; 290,000 compounds, 9.2% hits; inhibition, % at 38.7 µM; in the data active means inhibition mostly above about 28%, no sharp cut-off; inactive means mostly below about 43%; further: 0% is about no effect
# HCV inh – blocks hepatitis C virus. Huh7.5.1 HCVcc-Cre infection, luciferase reporter, 44 h. Potency, µM (highest dose often 41.8 µM), for inactives: at the top dose activity change, negative = inhibition, actives largely listed as inhibitors. 340,000 compounds, 3.4% hits. AID 651820; active means well fitted inhibition curve with a large enough effect; inconclusive means small, poorly fitted or top-dose-only effect, or another doubt; inactive means no such curve, though single readings can be large or run the other way; further: potency means the concentration at half of the fitted maximal effect; on the % scale 0 is the no-effect control and ±100 the full control effect
#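 Seed cells (1,000/well) for 4 h; treat with compound and infect with HCVcc-Cre, moi about 0.5. Incubate 44 h, then detect luciferase activity.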
# Lassa entry inh – inhibitors of Lassa virus binding or cell entry; Lassa virus pseudotype entry inhibition, cell reporter; Potency, µM (titrated, usually from 37.9 µM), without a hit: top-dose activity change, negative = inhibition, actives largely listed as inhibitors; 300,000 compounds, 1.2% hits; calls by dose curve; tested in HEK293 cells; further: potency means the concentration at half of the fitted maximal effect; on the % scale 0 is the no-effect control and ±100 the full control effect; nearly all actives have a fitted effect of over 50% in size
# Marburg entry inh – Marburg virus entry inhibition; Marburg virus pseudotyped entry inhibition, cell reporter; Potency, µM (doses to about 37.8 µM), for inactives: at the highest dose activity change, negative = inhibition, hits mostly inhibitors; 300,000 compounds, 1.8% hits; AID 540276; calls by dose curve; tested in HEK293 cells; further: potency means the concentration at half of the fitted maximal effect; on the % scale 0 is the no-effect control and ±100 the full control effect
# FMDV antiviral – blocks foot and mouth disease virus; FMDV antiviral cell-based qHTS; 410,000 compounds, 1.2% hits; Potency, µM (titrated, usually from 57.9 µM), without a hit: at the highest dose activity change, negative = inhibition, most hits filed as inhibitors; calls by dose curve; tested in HEK293T cells; further: read-out not given here; potency means the concentration at half of the fitted maximal effect; on the % scale 0 is the no-effect control and ±100 the full control effect; nearly all actives have a fitted effect of over 45% in size
# * marks the source's active call; other numbers are inactive results; ? = inconclusive; . = not tested or not shown; ! = repeats disagree; [ ] = another dose, or the depositor's remark. Hits are enriched below; roughly 13% of the tested compounds scored in any of these assays.
SMILES,CHX counter,Shiga toxin inh,HCV inh,Lassa entry inh,Marburg entry inh,FMDV antiviral
Cc1cccc(N2CCN(C(=O)C3(S(=O)(=O)c4ccc(Cl)cc4)CC3)CC2)c1C,-2.2,-11.9,?,.,.,-15.4%
CC(C)(O)C#Cc1ccc(C(=O)NCc2cccs2)s1,26.4*,32.9,1.3%,15.8%,19.6%,40.7%
Cc1ccc(C(=O)Nc2cc3ccccc3oc2=O)cc1,29.3*,32.5,-15.6%,2.82µM*,?,2µM*
C=CCn1cccc(C(=O)Nc2ccc(OC)cc2OC)c1=O,32.6,40.3,?,11.6%,?,27.4%
CCN(CC)c1ccc(NS(=O)(=O)c2ccc3c(c2)CCCN3C(C)=O)c(C)c1,.,.,.,?,.,-10.1%
O=[N+]([O-])c1cccc(-c2cn3ccccc3n2)c1,-3.1,30.3,-10.8%,-25.5%,-12.5%[46.1 µM],28.7%
CC(O)CNc1nc2sc3c(c2c(=O)n1Cc1ccco1)CCCCC3 (centres undefined),25.5*,35.7*,-17.0%,18.4%[46.1 µM],?,6.7%
CCN(CC)c1ccc(C=C2C(=O)N(C)C(=S)N(C)C2=O)o1,-1.4,15.4,3.5%,-5.2%,?,-3.0%
Cc1cccc(NC(=O)c2ccc(N(C)C3CCCCC3)c([N+](=O)[O-])c2)n1,20.7*,58.4*,14.1µM*,?,?,?
CCc1nccn1S(=O)(=O)c1ccc(C)c(C)c1,-1.1,-7.5,11.2%,3.7%,5.8%[46.1 µM],-14.0%
O=C(Cn1cnc2ccccc2c1=O)NCCC(=O)Nc1ccccc1C(F)(F)F,-2.6,2.1,-5.9%,-9.8%,-0.4%[46.1 µM],-6.4%
O=C(OCC1CC(c2ccccn2)=NO1)c1ccc(Br)cc1 (centres undefined),56.2*,40.9,12.4%,?,-0.6%,.
Cc1cc(C(=O)Nc2ccc(S(=O)(=O)N3CCCC3)cc2)cs1,7.0,21.6,-19.5%,-23.1%,-26.0%,?
Cc1ccccc1C(=O)NC(=S)Nc1ncccn1,18.4*,46.8,6.9%,15.6%[46.1 µM],?,36.4%
CSc1cc(-c2ccccc2)n(Cc2ccc(Cl)cc2Cl)c(=O)c1C#N,8.6,-24.2,?,-11.4%,-0.9%,-19.9%
O=C1CCC(=O)N1OCCOc1ccc2c(c1)CCC2,24.0*,47.1*,-4.3%,2.7%,-11.9%[46.1 µM],26.4%
CCOC(=O)C1=NOC2(C1)C(=O)Nc1ccc(OC(F)(F)F)cc12 (centres undefined),.,.,.,.,.,-18.5%
NC(=O)c1ccccc1NC(=O)CN1CCN(Cc2ccc(Cl)cc2Cl)CC1,-5.0,-10.1,?,-26.3%,?,17.8µM*
O=C(N/N=C/c1cccc([N+](=O)[O-])c1)c1cccs1,26.3*,33.7,-7.3%,4.5%,25.9%,64.6%
CCC(C)(C)n1nnnc1C(c1ccc(F)cc1)N1CCC(C(N)=O)CC1 (centres undefined),-3.0,-9.8,14.4%,4.2%,-29.2%[46.1 µM],18.9%
O=C(COC(=O)c1ccco1)Nc1ccc2c(c1)OCO2,24.6*,52.9*,-1.3%,-0.9%,21.1%,8.2%
CC(NC(=O)COC(=O)c1ccccc1Nc1ccccc1)c1ccccc1 (centres undefined),-3.8,-11.6,-6.7%,-2.9%,-5.9%,?
Cc1ccc(NC(=O)COC(=O)c2ccc([N+](=O)[O-])s2)c(C)c1,-1.2,-14.3,1.0%,-0.6%,14.0%,-18.4%
Cc1ccc2cc3cc(C(=O)NCCCN4CCCC4)oc3nc2c1,1.5,0.7,14.1µM*,.,.,-18.9%
O=C(NCc1nc(-c2ccccc2)no1)Nc1ccc(F)cc1,0.6,-7.4,-21.8%,11.1%[46.1 µM],?,0.4%
SMILES,CHX counter,Shiga toxin inh,HCV inh,Lassa entry inh,Marburg entry inh,FMDV antiviral
O=C(c1cc(-c2cccs2)nc2ccccc12)N1CCN(c2ccccc2O)CC1,19.0*,90.8,-27.0%,?,?,-1.2%
COc1ccnc(Oc2ccccc2)c1C#N,-0.7,-15.8,10.6%,27.8%,3.9%,0.1%
CC(=O)c1ccc(NCCC(=O)c2ccccc2)cc1,10.8,23.2,7.5%,7.4%[46.1 µM],?,-24.5%
CCc1ccc(S(=O)(=O)c2nnn(-c3cccc(C)c3)c2N)cc1,.,.,.,-3.7%[46.1 µM],8.7%[46.1 µM],-19.8%
CCCCCCC(NC(=O)Cc1ccc2ccccc2c1)C(=O)O (centres undefined),.,.,44.1%,.,.,-12.7%
CCCN(CC(=O)Nc1ccccc1OC)C(=O)c1ccc2[nH]c3c(c2c1)CC(C)CC3 (centres undefined),.,.,7.94µM*,?,?,?
CN(C)c1nn2c(-c3ccccc3)nnc2o1,.,.,.,.,.,-4.6%
COc1cc(/C=C/c2ccc3cccc(O)c3n2)cc(Cl)c1OC,52.2*,126.8*,?,?,4.47µM*,-9.9%
Cc1csc(NC(=O)Nc2ccc(Cl)cc2)n1,47.7*,61.7*,-13.1%,1.5%,-15.5%,38.0%
CCOc1ccccc1N(CC(=O)NCc1ccc(OC)cc1)S(C)(=O)=O,-2.1,31.0,4.7%,4.2%,-0.9%,.
O=C(Nc1ccc(N2CCCCC2)cc1)c1cccnc1Cl,33.3*,72.4*,5.8%,?,23.1%,60.3%
CCCOP(=O)(O)c1c([N+](=O)[O-])cc(C(F)(F)F)cc1[N+](=O)[O-] (tested in a mixture with another compound),14.3*,42.0,17.7%,29.5%,8.9%,.
O=C(Nc1ccccc1)Nc1ccc(Nc2ccccc2)cc1,.,.,3.4%,.,.,60.8%
Cc1ccc(NC(=O)c2ccc(OC(=O)COc3ccc(Cl)c(C)c3)cc2)cc1,48.9*,96.0*,-5.7%,-18.4%,?,?
O=C(Nc1nc2ccccc2s1)c1ccc(OCC2CCCO2)cc1 (centres undefined),18.2*,81.9*,7.94µM*,10µM*,?,-72.9%
CC(/C=C/c1ccccc1)=N\Nc1ccccc1[N+](=O)[O-],31.9*,89.4*,-14.7%,-4.0%[46.1 µM],?,21.3%
CC1CCCN(C(=S)NCCc2ccccc2)C1 (centres undefined),25.9*,53.6*,8.8%,?,-28.6%,3.4%
O=C(CCCCCBr)N1CCC(CC2CC(c3ccc(Cl)cc3)=NO2)(C(=O)NCC2CCCCC2)CC1 (centres undefined),-0.6,-8.7,2.0%,.,.,13.9%
NS(=O)(=O)c1ccc(N/C=C/C(=O)c2ccc(Br)cc2)cc1,61.4*,77.1*,21.3%,5.3%,?,19.7%
COc1c(S(=O)(=O)NCCCN2CCOCC2)ccc(Cl)c1Cl,-10.1,-1.8,-11.6%,?,-4.1%[46.1 µM],-7.0%
COc1ccc(C)cc1NC(=O)CSc1ccc(-c2cccnc2)nn1,-0.4,-19.1,-2.3%,.,.,4.1%
COc1ccc(S(=O)(=O)NN=C2CCCCC2)cc1,1.0,16.6,-8.1%,11.6%,13.8%,27.7%
O=C(Nc1nc(-c2ccc(S(=O)(=O)N3CCCCCC3)cc2)cs1)c1ccccc1,-4.9,-4.3,?,?,-25.0%,11.2µM*
O=C(CN1CCOCC1)Nc1ccc(Cl)cc1,-1.9,.,0.1%,.,.,-1.2%
O=C(Nc1cccc(S(=O)(=O)N2CCCC2)c1)c1cccnc1,-2.5,-31.0,-4.2%,14.0%[46.1 µM],?,-17.0%

# High-throughput results from PubChem BioAssay.
